Results: PubChem BioAssay AID2283170 (EPA ToxCast)
Inconclusive results are not listed. Active and inactive are the calls of the source. Rule for the calls: active = hit-call score of the fitted dose curve at least 0.9, where 1 is the maximum; inconclusive = response in the unintended direction; inactive = score below 0.9.

Each compound was assayed against human Lymphocyte-cell Factor Kinase (Lck), LCK (gene 3932) (UniProt P06239) (assay: NVS_ENZ_hLck: NovaScreen (NVS) Enzymatic Assay for human Lymphocyte-cell Factor Kinase (Lck)).
Chain of human Lymphocyte-cell Factor Kinase (Lck), LCK (gene 3932) (P06239 whole entry, looked up): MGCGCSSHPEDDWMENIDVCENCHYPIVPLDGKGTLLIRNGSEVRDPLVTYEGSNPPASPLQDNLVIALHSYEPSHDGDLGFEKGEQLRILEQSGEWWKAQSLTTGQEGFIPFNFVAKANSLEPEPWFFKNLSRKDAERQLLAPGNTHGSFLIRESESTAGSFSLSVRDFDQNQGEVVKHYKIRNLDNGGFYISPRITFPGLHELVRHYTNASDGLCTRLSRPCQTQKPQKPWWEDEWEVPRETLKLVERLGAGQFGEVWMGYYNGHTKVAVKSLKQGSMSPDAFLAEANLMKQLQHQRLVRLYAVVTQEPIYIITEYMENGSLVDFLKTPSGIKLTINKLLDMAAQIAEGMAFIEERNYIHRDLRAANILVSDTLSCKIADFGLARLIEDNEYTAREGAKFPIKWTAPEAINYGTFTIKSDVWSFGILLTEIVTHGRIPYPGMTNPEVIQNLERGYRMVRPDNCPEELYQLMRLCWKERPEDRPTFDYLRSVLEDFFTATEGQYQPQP
Method: NVS_ENZ_hLck is a biochemical, single-readout assay that uses extracted gene-proteins in a cell-free assay. Measurements were taken 1 hour after chemical dosing in a 384-well plate.NVS_ENZ_hLck is one of one assay component(s) measured or calculated from the NVS_ENZ_hLck assay. It is designed to make measurements of enzyme activity, a form of enzyme reporter, as detected with fluorescence intensity signals by Fluorescence and electrophoretic mobility shift technology.Data from the assay component NVS_ENZ_hLck was analyzed into 1 assay endpoint. This assay endpoint, NVS_ENZ_hLck, was analyzed in the positive analysis fitting direction relative to DMSO as the negative control and baseline of activity. Using a type of enzyme reporter, loss-of-signal activity can be used to understand changes in the enzymatic activity as they relate to the gene LCK. Furthermore, this assay endpoint can be referred to as a primary readout, because this assay has produced […] where this one serves a enzymatic activity function. To generalize the intended target to other relatable targets, this assay endpoint is annotated to the kinase intended target family, where the subfamily is non-receptor tyrosine kinase.
Binding assays used specific radioligands (tritiated, iodinated) with non-radioactive competitive displacement ligands in agonist or antagonist protocols (as indicated) and various reference compounds and inhibitors to titrate specific binding to receptors and transporters. Most enzyme assays (CYPs, kinases, phosphatases, proteases, HDACs) used recombinant protein and specific substrates (fluorescence mostly, some colorimetric and radioactive) and inhibitors, followed by a biochemical separation of substrate and product. All assays for the biochemical HTS were initially run in duplicate at a single concentration (10 uM for CYP450 assays and 25 uM for all others). Assay-chemical combinations meeting a pre-defined threshold (e.g., 30% inhibition and other criteria defined below) were then run in singleton concentration-response format with maximum concentration of 20 uM for CYPs and 50 uM for all others. Each assay was run with positive and negative controls, and concurrent controls on every plate. The follow-up (secondary) screen tested active chemical-pairs in concentration series, as well as a few additional assays not tested in the primary screen, some selected negative inactives, and several cases re-run in the concentration series for confirmatory purposes.

| SMILES | outcome | AC50 |
| --- | --- | --- |
| C=CCC1=C(C)[C@@H](OC(=O)[C@@H]2[C@@H](C=C(C)C)C2(C)C)CC1=O | inactive |  |
| S=C1NCCN1 | inactive |  |
| CC[C@H](C)[C@H]1O[C@]2(C=C[C@@H]1C)C[C@@H]1C[C@@H](C/C=C(\C)[C@@H](O[C@H]3C[C@H](OC)[C@@H](O[C@H]4C[C@H](OC)[C@@H](NC)[C@H](C)O4)[C@H](C)O3)[C@@H](C)/C=C/C=C3\CO[C@@H]4[C@H](O)C(C)=C[C@@H](C(=O)O1)[C@]34O)O2 |  | 36 µM (active) |
| CNC(=S)S | inactive |  |
| O=C(Nc1ccccc1)Nc1cnns1 | inactive |  |
| Cc1cnc(C2=NC(C)(C(C)C)C(=O)N2)c(C(=O)O)c1 (stereo not drawn) | inactive |  |
| O=S(=O)(O)C(F)(F)C(F)(F)C(F)(F)C(F)(F)C(F)(F)C(F)(F)C(F)(F)C(F)(F)F |  | 43.9 µM (active) |
| O=C(O)C(F)(F)C(F)(F)C(F)(F)C(F)(F)C(F)(F)C(F)(F)C(F)(F)F | inactive |  |
